Compound activity deposited in PubChem BioAssay by Center for Chemical Genomics, University of Michigan.
Many of the other results were omitted from the sample, so hits are more common in it than they were.
Dicer processing – inhibitors of human Dicer processing of pre-microRNA | AID 1347074 | z-score at 25 µM | cat-ELCCA pre-miR-21 Dicer processing, chemiluminescence; stronger effect = higher value | Q9UPY3 | 47,000 compounds, 6% hits; in the data active = z-score above about 3, passing the limit was not always enough;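 also: plate controls were vehicle for no effect and no enzyme for full effect; higher signal means more uncleaved substrate so more Dicer inhibition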
An asterisk follows results filed as active.

SMILES	Dicer processing
CC(C)(C)c1cc2ncnc(N3CCOCC3)c2s1	1.2
Cc1ccc(S(=O)(=O)CCS(=O)(=O)c2cccs2)cc1	1.3
O=C(CC1(O)C(=O)Nc2ccc(Br)cc21)c1cccs1 (configuration not stated)	-1.9
CCOC(=O)c1c[nH]n2c(=O)cc(-c3ccccc3)nc12	-0.98
c1ccc2c(c1)CC/C2=N\NC1=NCCN1	-0.03
O=C(OCc1ccccc1)C1=NNC2C(=O)N(c3ccc(Br)cc3)C(=O)C12 (configuration not stated)	3.5*
O=C1CC(NCCc2c[nH]c3ccc(Cl)cc23)C(=O)N1c1cccc(Cl)c1 (configuration not stated)	2.5
N#CCC(=O)N/N=C/c1ccc(-c2cc(C(F)(F)F)cc(C(F)(F)F)c2)o1	-1.3
COc1ccc(Nc2cc(C)nc(N3CCOCC3)n2)cc1	6.7*
O=C(Nc1ccc(F)cc1)c1sc2ccccc2c1Cl	-0.53
S=c1[nH]nc(-c2ccncc2)n1Cc1ccccc1	1.2
N#C/C(=C\Nc1ccc(Cl)cn1)S(=O)(=O)c1ccc(Cl)cc1	1.2
CC12CCC3c4ccc(Oc5ccc([N+](=O)[O-])cc5)cc4CCC3C1CCC2O (configuration not stated)	0.52
Cc1noc(-c2ccc(Cl)cc2)c1C(=O)NNC(=O)c1ccc(C(F)(F)F)cc1	3.8
N#Cc1c(N)nc2c(c1-c1cccnc1)CCCC2	-0.72
O=C(O)CSCC(=O)Nc1cc(-c2ccccc2)[nH]n1	-1.5
CCCS(=O)(=O)c1cnc(SC)nc1N	0.33
CC(C)(C)c1ccc(-c2nc(NCCN3CCOCC3)c3ccccc3n2)cc1	-1.5
Cc1ccc2c(c1)sc(/C=C1\Sc3ccccc3N1CCO)[n+]2C	-0.69
COc1ccc(C2CC(=O)C3=C(C2)Nc2ccccc2NC3c2cccc3ccccc23)cc1OC (configuration not stated)	5.4*
Cc1c(NC(=O)COC(=O)CN2C(=O)C(=O)c3ccccc32)c(=O)n(-c2ccccc2)n1C	3.8*
N#Cc1c(C(F)(F)F)cc(-c2ccccc2)nc1S/C=C(\O)c1cc2ccccc2o1	-0.45
CCOC(CN(C(=O)c1ccc(C)cc1)c1ccc(F)cc1)OCC	4.6*
CCc1ccc2cc3c(=O)n(C)c4c(c(=O)n(C)c(=O)n4C)c3nc2c1	-0.7
CCc1cccc(C)c1NC1=NCCC(=O)S1	0.51
SMILES	Dicer processing
COc1ccc(OC)c(C(=O)c2ccc(N)cc2)c1	1.9
Cc1ccc(S(=O)(=O)Nc2ccc3[nH]cc(Cl)c3c2)cc1	3.1*
CCN(CC)CCNc1nc2c(c(=O)[nH]c(=O)n2C)n1Cc1ccc(Cl)cc1	-3.5
COc1cc(S(=O)(=O)N2CCC(C)CC2)ccc1Cl	-0.36
Brc1cccc(CN2CCN(Cc3ccncc3)CC2)c1	2.8
CCOc1ccc(S(=O)(=O)Nc2ccc3oc(C)c(C(=O)OCCOC)c3c2)cc1	0.74
O=S(=O)(c1ccc2ccccc2c1)N1CCN(Cc2cc(Br)ccc2O)CC1	4.1*
CCCCOC(=O)C1=C(C)NC2=C(C(=O)CCC2)C1c1cc2c(cc1Br)OCO2 (configuration not stated)	0.09
O=C(O)c1ccc(-n2nnnc2SCc2ccccc2Br)cc1	0.34
COc1ccc2[nH]c(C(=O)Nc3ccc(Br)c(C)n3)cc2c1	-1.7
CCOC(=O)c1cc(-c2ccc(Cl)cc2)oc1/C=N/OC(=O)c1ccccc1	-0.99
Cc1ccc(C)n1-c1ccc(-c2n[nH]c(=S)n2-c2ccccc2)cc1	1.3
CCOC(=O)C(=CNNS(=O)(=O)c1ccc(C)cc1)C(=O)OCC	-0.52
O=C(/C=C/c1cc([N+](=O)[O-])ccc1Sc1ccc(C(F)(F)F)cn1)Nc1ccccc1	-0.5
CCc1nnc(/N=C/c2cc(-c3ccccc3)sc2O)s1	1.7
CCCCn1c(NCc2ccco2)nc2ccccc21	0.34
COCCNC(=O)c1cc2n(n1)C(C(F)(F)F)CC(c1ccco1)N2 (configuration not stated)	-0.64
CCOc1c(C(C)=O)c(=O)[nH]c2scc(C)c12	-0.68
O=C(O)CC12OC3C4C5CC(C6C5C3C61)C42 (configuration not stated)	-1.1
N#CCOc1ccc2c(=O)cc(-c3ccccc3)oc2c1	0.67
CC(C)NC(=O)c1sc2ccccc2c1Cl	0.57
CSc1ccc([N+](=O)[O-])cc1C(C)=O	-0.35
O=S(=O)(c1ccc(-c2cn3ccccc3n2)cc1)N1CCOCC1	0.9
Cc1cc(Cl)ccc1N=C(C#N)C1=C(O)c2ccccc2C1=O	4.8*
Cc1cc(C)n2ncc(/C(N)=N/O)c2n1	-0.45
SMILES	Dicer processing
CCN(CC)CC(=O)Nc1c(C#N)cnn1-c1ccccc1	4.7*
CC1(C)CC(=O)C2=C(C1)Nc1ccccc1S2	4.1*
CS(=O)(=N/C=C(\C#N)S(=O)(=O)c1ccc(C(F)(F)F)cn1)c1ccc(Oc2ccc([N+](=O)[O-])cn2)cc1 (configuration not stated)	0.08
O=C(/C=C(\C(=O)c1ccccc1)c1ccccc1)c1ccc2c(c1)OCCO2	0.47
CC1=C(C(=O)OCC(C)C)C(c2ccc3c(c2)OCO3)C2=C(CC(c3ccccc3)CC2=O)N1 (configuration not stated)	0.61
S=C(NNc1c(Cl)cncc1Cl)Nc1ccc(Cl)cc1Cl	6.7*
COc1ccc(C2=NN3C(C2)c2ccccc2OC3c2cccs2)cc1 (configuration not stated)	1.5
Oc1ccc(Nc2nc(-c3ccccc3)nc3ccccc23)cc1	2.2
CSc1n[nH]c(-c2ccc(C(F)(F)F)cc2)n1	3.1
CC(=O)Nc1nc(NC(C)=O)nc(-c2ccccc2C(F)(F)F)n1	2.5
Cn1c(=O)c2c(nc(NCCO)n2Cc2cccc3ccccc23)n(C)c1=O	3.1*
Cc1cc(C)cc(NS(=O)(=O)c2ccc3[nH]c(=O)[nH]c3c2)c1	-0.23
CCOC(=O)C1=C(C)NC2=C(C(=O)CC(c3cccs3)C2)C1c1coc2ccc(C)cc2c1=O (configuration not stated)	0.69
CC(C)(C)c1csc(-c2ccc(Cc3cc(-c4ccc(F)cc4)n[nH]c3=O)cc2)n1	-1.2
Cn1[nH]c(=O)cc1C(=O)N/N=C/c1ccccc1	3.1*
CN(C)NC(=O)Cn1nnc(-c2cc(Cl)cc(Cl)c2)n1	1
CCn1cc(C(=O)O)c(=O)c2cc3c(cc21)OCO3	-0.39
C=CCSc1nc2ccccc2c(=O)n1CC(=C)C	-0.33
COC(=O)c1sc(N2C(=O)c3oc4ccccc4c(=O)c3C2c2cccc(Cl)c2)nc1C (configuration not stated)	1.8
CC(C)S(=O)(=O)c1csc(C(N)=O)c1Cl	-2
Cc1ccc(S(=O)(=O)N2CCC(CC3CCN(S(=O)(=O)c4ccc(C)cc4)CC3)CC2)cc1	1.5
Cc1nn2cc(-c3cccc([N+](=O)[O-])c3)nc2s1	-0.08
CCOC(=O)CCCN1C(=O)c2cccc3cccc(c23)C1=O	5.3*
O=c1c(N2CCOCC2)nnc2sc3ccccc3n12	4.3*
Nc1cccc(C2=Nc3cccc4cccc(c34)N2)c1	3.2*
SMILES	Dicer processing
CC1(C)CC(=O)C2=C(C1)Nc1ccccc1NC2c1cc(Cl)ccc1O (configuration not stated)	3.9*
NNC(=O)c1csc(N/N=C2\CCCc3ccccc32)n1	2.9
CN1CCc2cc(Cl)c(O)cc2[C@@H](c2ccccc2)C1	0.58
CCOC(=O)N1CCN(CC(O)COc2cc(C)cc(C)c2)CC1 (configuration not stated)	2.6
CCOC(=O)CSc1nc(N2CCOCC2)c2c(c1C#N)CC(C)(C)OC2	-1.3
CCOc1ccccc1/C=C1N=C(/C=C/c2ccccc2)OC/1=O	2
CC(=O)/C(N=Nc1ccc(C)cc1[N+](=O)[O-])=C(\C)O	3.2*
